# Test results as given in the supplement of paper PMC7335073.
# Over roughly 4,100 sequences, “relative CpG methylation activity (normalised to average over all NNNCGNNN flanks)” has its median near 0.87; the highest 2% begin near 2.4. This excerpt belongs to a sample that is enriched for the highest values.
# Target: DNMT3A catalytic domain (mouse) (UniProt O88508)
# Assay: relative CpG methylation activity (normalised to average over all NNNCGNNN flanks) (relative (1 = mean)); higher = more methylation of the central CpG
# Settings: system: in vitro, murine catalytic domain; CpG state: hemimethylated substrate pool; residues: 608-908
# Experimental: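 Deep enzymology: a pool of dsDNA substrates with a central CpG flanked by 10 random nucleotides on each side was methylated by the murine DNMT3A or DNMT3B catalytic domain (0.8 mM SAM, 37 °C, 60 min). Methylation was then read out by hairpin ligation, bisulfite conversion and NGS. Values are the average methylation of each NNNCGNNN context (±3 flanks; the outer flanks are random and averaged over), normalised to the overall mean, so 1 = average activity.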
row,Sequence,relative CpG methylation activity
1,CTTCGCAA,1.52
2,ATACGCCC,2.85
3,ATACGCTT,2.67
4,CCTCGGAT,0.744
5,AGCCGCCA,1.02
6,TTCCGCTT,2.48
7,TTACGTTA,2.55
8,GTACGCCT,2.41
9,TTACGCTT,2.62
10,GCTCGGAA,0.694
11,TAACGTAC,0.748
12,TTACGCCT,2.38
13,GTCCGAAC,1.91
14,CTACGCCA,2.74
15,ACTCGGAT,0.799
16,ATGCGCCG,2.39
17,GTGCGCCA,2.05
18,CTACGTAA,2.4
19,CGACGCCA,1.29
20,CTACGTCC,2.8
21,CGACGCCT,1.29
22,GTTCGCTG,1.46
23,CACCGGAA,0.755
24,ATCCGTCT,2.05
25,ATACGGTC,2.39
26,AGACGAGA,0.731

row,Sequence,relative CpG methylation activity
1,CGTCGAGC,1.06
2,CTCCGATC,2.41
3,AGACGTAT,0.427
4,ACGCGCCG,1.59
5,GCCCGGCG,0.38
6,ACACGCTA,1.76
7,GGTCGCTG,0.804
8,AAGCGCAT,0.582
9,CTCCGCTC,2.19
10,TTCCGTCC,2.26
11,GATCGCCA,0.923
12,TGACGTCA,0.989
13,GCACGGGA,1.04
14,TTACGTAT,1.48
15,GGACGTTG,0.114
16,GATCGTTT,0.404
17,ATTCGCAA,1.09
18,ATACGAGC,2.39
19,TTACGCGA,1.73
20,GACCGGCA,0.909
21,GTCCGCTG,1.42
22,GTTCGCTC,2.37
23,AGCCGGGA,0.357
24,TTACGCGT,1.81
25,CTTCGCTT,1.78
26,CGGCGGAT,0.495

row,Sequence,relative CpG methylation activity
1,ACACGCAC,1.72
2,GGTCGTCT,0.726
3,TGCCGCTC,1.84
4,CTTCGCTA,1.66
5,ATACGACC,2.41
6,GAACGAGC,1.12
7,GGCCGCCG,1.34
8,TTGCGTAT,1.47
9,CCCCGATA,1.02
10,CGACGCTC,1.38
11,GTACGTAC,1.62
12,GCACGACG,0.957
13,GCACGTCA,1.86
14,TGACGTAC,0.438
15,AAACGTAA,0.891
16,AGACGATG,0.457
17,ATGCGGTG,0.407
18,CTGCGTCC,2.14
19,CCACGCCA,1.91
20,CATCGGAG,0.238
21,GTACGCCC,2.39
22,CTCCGCCC,2.44
23,TTACGTCA,2.5
24,CGGCGTAA,0.615
25,GAGCGCTG,0.969
26,GTGCGTGC,1.11

row,Sequence,relative CpG methylation activity
1,TTCCGTGG,0.603
2,AGCCGCAG,0.256
3,ACACGAGC,1.54
4,GTCCGCCA,1.87
5,TTTCGCTC,2.02
6,TTACGCAC,2.32
7,CGCCGCCA,1.25
8,GTACGCCG,1.9
9,TTCCGCTA,2.3
10,AGACGGTC,1.15
11,GTCCGCCC,2.41
12,CTACGCCC,2.62
13,TTACGCGG,0.654
14,ATACGTAA,2.01
15,ACACGTCC,2.46
16,CTACGTGA,1.2
17,ACCCGCCG,1.76
18,CCACGCCG,1.71
19,TCACGTCC,1.98
20,TACCGTTT,0.414
21,AAACGTCA,1.14
22,AACCGCCT,1.76
23,GAGCGCCT,1.95
24,TCCCGCAT,0.92
25,ATCCGCTT,2.13
26,ATCCGCCA,2.4

row,Sequence,relative CpG methylation activity
1,TGACGTCG,1.02
2,CTCCGTCC,2.65
3,GTTCGGTT,0.726
4,TCACGCTG,1.32
5,TGCCGTCT,1.28
6,CTACGCCT,2.79
7,TGCCGCGC,0.766
8,ATACGTCA,2.47
9,AACCGTCG,1.34
10,ATACGTCG,2.26
11,CTACGGTC,1.92
12,GTACGAGC,2.12
13,GCGCGGGG,0.217
14,CTACGCTC,2.66
15,ACCCGGTC,1.19
16,GCACGGGC,1.47
17,GCCCGAAA,1.39
18,GTACGACC,2.03
19,ATCCGGAA,0.939
20,CAACGCCC,1.52
21,GGCCGGGC,0.75
22,CTCCGCTT,2.3
23,CTCCGCCG,2.31
24,TACCGGGC,0.455
25,CATCGGGG,0.133
26,GTCCGCCT,2.6

row,Sequence,relative CpG methylation activity
1,TCACGCTC,2.5
2,GCACGCTC,1.98
3,AGACGCCC,1.43
4,CTCCGTCG,1.92
5,TTACGCTA,1.94
6,GTGCGCCG,1.79
7,CCACGCTC,2.5
8,CTACGTGT,1.07
9,ATCCGCGA,1.03
10,ATACGTCT,2.22
11,CTACGCTA,2.5
12,GATCGAGC,0.679
13,CTACGATG,1.2
14,GCCCGGAT,0.551
15,GTCCGTCA,2.41
16,CTCCGAAG,1.01
17,TTCCGCCG,2.55
18,GGCCGTGC,0.353
19,AAACGCTC,1.44
20,TCGCGTAG,0.412
21,CTTCGGGC,1.16
22,ATCCGTCG,2.08
23,TAACGCCT,1.2
24,ACGCGAGT,0.94
25,TGACGCTT,1.05
26,AACCGACT,0.927

row,Sequence,relative CpG methylation activity
1,AACCGCCC,1.78
2,TAACGGCG,0.782
3,ATCCGCCG,2.1
4,GAGCGTAG,0.34
5,ACACGCTC,2.4
6,GCACGATT,1.02
7,TAGCGCTG,0.34
8,CGCCGGCC,0.909
9,GGACGATA,0.784
10,CGGCGTTT,0.165
11,GCGCGAGA,0.455
12,GTCCGTTG,1.25
13,CTACGCAT,1.97
14,ATGCGCCC,2.44
15,GGCCGCCT,1.37
16,CGCCGATA,0.761
17,TTACGCCC,2.64
18,CTACGCTG,1.75
19,GTGCGCCC,2.22
20,TTACGCGC,2.44
21,GTACGCTA,1.98
22,TCTCGGTG,0.645
23,AACCGAGG,0.346
24,CGACGTCG,1.28
25,GTACGCGC,2.11
26,TTACGCTG,1.74

row,Sequence,relative CpG methylation activity
1,CCTCGGAG,0.294
2,CCTCGCCT,2.37
3,GGCCGCTT,1.75
4,TCCCGCCC,1.99
5,GTACGTCC,2.41
6,TCCCGAGA,1.02
7,TATCGAGC,0.705
8,CCACGCAC,1.81
9,ACCCGCCT,2.44
10,ATCCGCTA,1.78
11,CGACGATT,0.644
12,ACTCGATG,0.513
13,TTCCGATC,2.29
14,ATACGAGT,1.56
15,GTGCGCTC,2.03
16,ACCCGGTG,0.688
17,ATACGCAT,1.79
18,CGTCGTAG,0.312
19,TTACGTTG,1.34
20,TGTCGAAC,0.773
21,GCTCGGCC,1.3
22,TTGCGTCC,2.39
23,GTCCGCGG,0.584
24,TTACGGCC,2.24
25,GGCCGAGG,0.41
26,CCTCGCAA,1.31

row,Sequence,relative CpG methylation activity
1,CTACGTCA,2.51
2,AGGCGCCT,1.88
3,TCTCGACG,0.648
4,ATACGCCG,2.33
5,GTACGCAC,1.87
6,CCGCGGAA,0.965
7,CGCCGAGT,0.664
8,CTCCGCCT,2.45
9,ACACGCTT,2.37
10,TCTCGCTG,1.57
11,GTACGTCG,1.85
12,CTTCGCTC,2.46
13,ATACGGTG,0.775
14,GGCCGCAA,0.657
15,CCACGCTG,1.58
16,CCCCGCCT,2.14
17,GGACGGGT,0.4
18,CGCCGACA,0.962
19,TGTCGGTC,0.542
20,ATCCGCCC,2.96
21,GTGCGCTA,1.91
22,CAACGCTC,1.36
23,TCTCGAGG,0.357
24,ATACGCTA,2.15
25,AGACGCTC,1.49
26,CTACGTAC,1.9

row,Sequence,relative CpG methylation activity
1,ACCCGACG,1.17
2,CGGCGTAC,0.625
3,TTGCGGTC,1.43
4,TGCCGAGC,1.38
5,ATACGACG,1.73
6,ATTCGCTC,1.94
7,ATCCGGAT,1.34
8,ATCCGCCT,2.5
9,TGACGTGA,0.475
10,TTACGTCG,2.52
11,TGTCGGAA,0.614
12,CTACGCAG,1.43
13,TCTCGCCT,1.73
14,TTACGCAT,2.29
15,TTACGTCC,2.56
16,CTACGCCG,2.5
17,ATACGCGA,1.33
18,TTGCGCCC,2.61
19,TTCCGCCA,2.2
20,TTACGTAG,1.34
21,CCTCGCCA,1.67
22,AGACGTCA,1.03
23,CCGCGGGT,1.11
24,CAGCGCTC,1.08
25,TTGCGACT,1.31
26,GTACGCTT,2.66

row,Sequence,relative CpG methylation activity
1,AGCCGATT,0.672
2,GTCCGTCG,2.53
3,CTCCGCCA,2.37
4,CTGCGCCT,1.81
5,CCACGTCA,1.71
6,GTCCGTCT,2.14
7,CGCCGGTA,0.746
8,TAACGCCC,1.61
9,TCCCGAGT,0.977
10,TTGCGATA,1.13
11,ACACGCCG,1.92
12,ACGCGCGG,0.42
13,GCTCGACA,1.04
14,GTCCGCTA,1.9
15,CAACGTCC,1.67
16,TTACGTTT,1.72
17,CTCCGCGT,1.98
18,GGTCGAAA,0.512
19,CATCGGGA,0.259
20,GTGCGCTT,2.47
21,ACACGCCC,2.4
22,GGCCGCCC,1.79
23,GAACGTCG,1.25
24,ATCCGCTG,1.62
25,TAACGCTT,1.53
26,GGACGAGA,0.605

row,Sequence,relative CpG methylation activity
1,GACCGCTT,1.77
2,CTACGTCG,2.46
3,TTACGTCT,2.14
4,CGACGCGT,0.316
5,TCACGTCA,2.03
6,ATCCGTCC,2.61
7,CCTCGCCG,1.68
8,TTCCGCCC,2.77
9,TCCCGTAT,0.643
10,TGCCGCCG,1.03
11,GCCCGCCC,2.25
12,GTTCGCAT,1.26
13,GCCCGTTT,0.909
14,TTGCGCCT,2.1
15,GCCCGGGT,0.974
16,GGACGGAC,0.861
17,TTGCGCCA,1.75
18,CTACGAGA,1.72
19,AGGCGTTA,0.256
20,AGCCGTGA,0.258
21,CTACGTGG,0.594
22,GCACGCCT,2.25
23,CGCCGCCC,1.77
24,CTACGAGT,1.7
25,GTGCGACC,1.61
26,TATCGTTG,0.26

row,Sequence,relative CpG methylation activity
1,CCACGTCC,1.94
2,GTCCGTCC,2.02
3,CTGCGCAG,0.583
4,ATACGCGC,1.93
5,CCACGTCT,1.61
6,GCACGAGG,0.755
7,CTACGTCT,2.45
8,GTCCGCTC,2.37
9,ACACGCTG,1.74
10,CCTCGCCC,2.6
11,TAGCGGGT,0.231
12,GACCGCTC,1.78
13,ATACGCCA,2.6
14,GGGCGCCA,1.15
15,TATCGATG,0.224
16,ATACGCTG,2.12
17,TTCCGTCG,2.09
18,CGCCGCCT,1.48
19,CGACGTTG,0.323
20,TTACGCTC,2.74
21,ATACGCCT,2.76
22,CTGCGCCG,1.93
23,ACCCGCCC,2.24
24,CTACGATC,2.4
25,AAACGGTC,0.701
26,ACACGGTC,1.41

row,Sequence,relative CpG methylation activity
1,TGCCGCGA,0.629
2,CTGCGCCC,2.19
3,TTCCGCGC,2.03
4,GTGCGCCT,2.43
5,GAACGCCC,1.6
6,TTCCGCGT,1.64
7,CTACGCTT,2.38
8,TTACGCAA,2.55
9,CCACGCCT,2.24
10,TTCCGCCT,2.6
11,CTACGAGC,2.44
12,CTACGCAC,2.15
13,TGCCGCTT,1.45
14,GTACGCAA,1.89
